Source: the supplement of paper PMC3334620
In all, about 33,000 sequences were measured (“E-score (-0.5 to 0.5)”: median about -0.013, highest 2% from about 0.3 on). Shown is part of a subset that was picked to be rich in the highest values.

target: T1, Msn1 (UniProt P22148); test: PBM E-score (8-mer binding enrichment) (E-score (-0.5 to 0.5)); higher = stronger / more preferred TF binding; conditions: protein concentration: 200 nM; construct: GST-full length
T1 sequence: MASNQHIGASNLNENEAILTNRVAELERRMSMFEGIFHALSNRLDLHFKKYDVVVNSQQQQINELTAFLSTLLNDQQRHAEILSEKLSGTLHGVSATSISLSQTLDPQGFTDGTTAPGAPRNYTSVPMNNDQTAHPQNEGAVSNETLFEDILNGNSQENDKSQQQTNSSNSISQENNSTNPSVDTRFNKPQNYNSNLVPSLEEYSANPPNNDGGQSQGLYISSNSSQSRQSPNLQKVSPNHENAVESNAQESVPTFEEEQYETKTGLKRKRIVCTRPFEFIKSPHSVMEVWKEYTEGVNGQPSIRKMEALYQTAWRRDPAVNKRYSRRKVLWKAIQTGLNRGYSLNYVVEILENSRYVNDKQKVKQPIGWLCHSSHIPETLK
Procedure, shortened: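 GST-tagged yeast TFs (full-length or DNA-binding domain) were made by PURExpress in vitro transcription/translation and applied at about 100-200 nM to universal all-10-mer Agilent arrays. The arrays were made double-stranded by primer extension, on fresh or once-stripped slides. Bound protein was detected with fluorescent anti-GST, and scans were normalised with masliner. Each ungapped eight-base word, pooled with its reverse complement, received an E-score (modified Wilcoxon-Mann-Whitney statistic) from the Universal PBM Analysis Suite.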

Sequence	PBM E-score
CCATGTCG	0.239
ACATGTGC	0.0743
CGCCTGGA	-0.0478
ACCTCAGA	-0.147
GTAGGACA	0.479
TACGGAGA	-0.0508
AGTGTCGG	0.202
CACAAGAC	-0.118
ATACACTG	0.0602
CTTGGGCC	-0.266
TAGTACAA	0.321
AGCGGACG	0.0534
CAAACGAG	0.099
ATATCCTG	0.0176
AACAAACC	0.155
GGGTCCCA	-0.216
ACTTGTGA	-0.103
AGAGACAT	0.43
GCGCTAGA	-0.116
AATATTGC	0.218
ATGTCACG	0.31
CGACTTTA	0.201
TCAGTACA	0.319
ATTCAGGC	0.0647
CGAGTGAC	0.0781

Sequence	PBM E-score
CAGTTGTC	0.32
ACTCGACC	-0.143
AATCGATG	0.144
CGGTATCC	-0.224
AATTAGTG	0.33
AGGTCTAC	-0.0162
GCGCGCGA	0.0948
CAGTGTCG	0.0205
CTTGTATC	0.106
GCACCCAC	-0.091
GCAATGAA	0.0712
ATTCGCTG	0.00671
AACGAGCT	-0.0712
CCAGGGAC	0.0428
GTTGTCGA	0.00891
GTACAAAC	0.421
CAAGTGAA	0.223
AACCCGTT	-0.0539
ATGTACAT	0.324
AATACCCA	-0.0704
CGGGACAG	0.197
ATGTCTCC	0.302
AACATGAC	0.0901
ACGAGCTG	0.0278
CGGCCCAG	-0.186

Sequence	PBM E-score
ATTGTCGA	0.144
CTTTGTCC	0.485
ACATTTAA	0.324
CCAAGGGC	-0.126
GACTCCTC	-0.149
AAAGTCCC	0.344
TGTCTAAA	0.38
AGGACTTC	0.243
ACGACAAA	0.435
AAACCTTC	-0.288
GAATGACC	0.201
AGACAACT	0.147
ACATATCA	0.319
GGTCCGAA	0.128
AAACAGTA	-0.0344
ACAAATAG	0.322
CAACGTTG	0.128
ATGTCGCA	0.38
AGGACAGC	0.078
AAATCTGT	0.138
CAGGTAAC	-0.0911
AGGGCCTC	-0.236
AGCCTACA	-0.135
ATTGGACA	0.445
TATTGGCA	0.0554

Sequence	PBM E-score
CGAGGAGA	-0.141
ACTTATAA	0.333
CGGTACAG	0.054
CGAGGACC	-0.14
CTAATGAC	-0.12
GCTTGTCA	0.209
GTGTACAC	0.162
AAGTCCAG	0.244
AGTCTTAA	0.11
CGGACATC	0.387
AGCCCCGC	-0.0507
ATCCGAAT	0.309
GCACCTTA	0.00327
GCAAGACA	0.157
CACATGTG	-0.149
CTTTGTGA	0.126
CCGGGACG	-0.0555
ACGTCCTG	0.0274
CTTCGTCC	-0.0108
GCATAAAA	0.128
ATGTACTA	0.233
ACAAAGGC	0.098
GACATGTA	0.424
CCCGTCGC	-0.27
ACTTGTCT	0.407

Sequence	PBM E-score
AGCAGACA	0.0142
CGGACACG	0.338
AGGCGTAG	-0.189
ACGGACAC	0.344
CGAAAGCG	0.0854
CGTCCACA	0.188
AACGGACT	-0.00389
TCCTGAGA	0.0942
GATGGACC	0.0221
ACATATGA	0.311
ACGGTTAA	-0.117
CTTGTTCA	-0.0388
ATCTCCGC	-0.208
TCGGGAGA	0.014
AAATGTAA	0.238
AAAATTCG	0.232
ACGACATG	0.364
AAGACAAC	0.221
GATAGACC	-0.0609
GGTGGATA	0.0155
GCACATAC	-0.162
TAGGTGAA	0.0103
CAAGATCC	0.0979
AGGACACA	0.472
CTTGTCGA	0.0891

Sequence	PBM E-score
CTAGGATA	-0.13
GCAGACCA	-0.0683
GATTGTCC	0.458
ATTTGTTG	0.177
ATGACACC	0.0663
AGATTTTC	0.0741
CATTTAAC	0.188
ATCGTGCA	0.125
TACATGAA	0.117
AGGGGACC	-0.207
CTAACTTA	0.227
CGTCACAA	0.137
AAAAGACA	0.342
GTGACGAA	-0.0509
ACATATGC	-0.0219
GAGAAACA	0.0761
GACCACCA	-0.246
ATCTGTCA	0.159
AGACAAGA	0.3
TATGTGAA	-0.121
TAAAGACA	0.356
ATTTGTAA	0.169
AGTTTGTG	-0.0605
AGCCACTA	-0.0424
AGAGGTAG	-0.163

Sequence	PBM E-score
ATTGGACG	0.211
CAATGTCC	0.47
CATGGACC	-0.0789
ATTGCCGG	-0.0182
CACATACA	0.0971
ACCCTTAT	-0.0336
TACATACA	0.207
CGTGACAG	0.0649
CGAGTGGC	-0.181
GCTCTCAC	-0.29
AAATTGTC	0.449
AACAAACA	0.133
AAAAGTCA	0.194
GAGATCAC	-0.035
CCATACCA	0.0887
ATGTCGTC	0.191
TACATTAA	0.277
AGCATGTA	0.0635
CTTTGGAC	0.262
AACGAATA	-0.0354
CTGTCCCC	0.00412
ACATTAAC	0.254
